SMILES strings stand for the structures. Records with an inconclusive call do not appear. Entries that show only a call come without a potency. Activity calls are given as the source filed them. Unless noted, calls follow the shape of the dose curve; as a rule, active = well fitted curve in the direction sought with a large enough effect; inconclusive = small, poorly fitted or top-dose-only effect, or another doubt; inactive = no such curve, though single readings can be large; an effect the other way counts as inactive or inconclusive.

For assay [1], the target named is ATP-dependent 6-phosphofructokinase (Trypanosoma brucei brucei) (UniProt O15648). The experiment in a line: qHTS Assay to Find Inhibitors of T. brucei phosphofructokinase: hit validation (AID 492961).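 Also: luminescence reports ADP formed as PFK phosphorylates fructose-6-phosphate with ATP.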 Put shortly: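 Percent activity derived from corrected luminescence, normalized between 0x and 1x enzyme controls, then fitted to concentration-response curves. Conditions: 1.25 nM PFK, 0.1 mM ATP, 0.5 mM F6P, 45 min RT.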
For orientation: qHTS replaces the single test concentration by a dilution series.

Assay [2] has as its target Tyrosyl-DNA phosphodiesterase 1 (Homo sapiens) (UniProt Q9NUW8). The experiment in a line: Confirmation Assay for Inhibitors of Tyrosyl-DNA Phosphodiesterase (TDP1) (AID 489007). Also: potency is read from the fitted curve at half-maximal effect; nearly all actives have a fitted effect of over 40% in size. As to conditions: recombinant human TDP1 enzymatic activity, dose-response. In short, it runs like this: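 Tdp1 1 nM + cpd, 15 min RT; add biotin/phosphotyrosine-FITC oligo 15 nM, 5 min RT; add AS donor/acceptor beads 10 ug/ml, 10 min RT; read AlphaScreen. No-enzyme wells = max signal.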

Assay [3] in a line: Validation screen for small molecules that induce DNA re-replication in MCF 10A normal breast cells (AID 463097). Also: nearly all actives have a fitted effect of over 60% in size. In short, it runs like this:
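Readout: Hoechst nuclear fluorescence intensity, 405 ex / 500-530 em, by scanning plate imager; re-replication scored as increase in nuclei with elevated DNA content. Cells exposed to compound 48 hr, 37 C, 5% CO2 beforehand.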

Assay [4] concerns the target M-phase phosphoprotein 8 (Homo sapiens) (UniProt Q99549). Description: qHTS Validation Assay for Inhibitors for MPP8 Chromodomain Interactions with Methylated Histone Tails (AID 488949).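 Also: AlphaScreen signal from MPP8 chromodomain bound to biotinylated H3K9me3 peptide; top concentration of the series differs between compounds; nearly all actives have a fitted effect of over 55% in size.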 Put shortly:
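MPP8 (50 nM) was preincubated with biotinylated H3(1-18)K9me3 peptide (50 nM) in PBS pH 7.4, 0.01% Tween-20 for 30 min at room temperature, then with compounds for 30 min; binding was detected by AlphaScreen.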

Assay [5] has as its target Transient receptor potential cation channel subfamily V member 1 (Homo sapiens) (UniProt Q8NER1). Description: HTS Assay for Compounds that Act as Enhancers of the Vanilloid Receptor 1 (AID 488979). Put shortly: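 TRPV1-expressing cells loaded with Fluo-8 calcium dye; compounds added and calcium influx read kinetically for 3 min (agonist phase), then capsaicin at EC20 added and read 2 min more for enhancement. Fluorescence ex 480/em 520 nm.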

The target of assay [6] is Thyrotropin receptor (Homo sapiens) (UniProt P16473). Description: qHTS Assay for Antagonists of the Thyroid Stimulating Hormone Receptor (AID 488980). In short, it runs like this:
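HEK293 cells transfected with human TSHR, suspended in HEPES-buffered HBSS with 70 uM RO 20-1724, were treated with compounds plus TSH at EC80 (4 nM final). cAMP was measured by competitive HTRF (cryptate anti-cAMP antibody, cAMP-d2 acceptor).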

Assay [7] deals with Ubiquitin carboxyl-terminal hydrolase 2 (Homo sapiens) (UniProt O75604). Description: qHTS Validation Assay for Inhibitors of Ubiquitin-specific Protease USP2a Using CHOP2 as the Reporter (AID 463106). In short, it runs like this:
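USP2 core (10nM final) was preincubated with compound for 30min at RT in 20mM Tris-HCl pH 8.0, 2mM CaCl2, 2mM beta-mercaptoethanol, 0.05% CHAPS. Ub-CHOP2 and reporter substrate (25nM each) were added, and fluorescence (Ex 485/Em 531nm) was read after 60min.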

Assay [8] concerns the target DNA polymerase III PolC-type (Bacillus subtilis (strain 168)) (UniProt P13267). Description: qHTS Validation Assay for the Inhibitors of DNA Replication in Gram-Positive Bacteria (AID 485295).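 Also: PicoGreen fluorescence of double-stranded DNA made on primed circular M13 template.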 Put shortly:
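Reconstituted B. subtilis holoenzyme (Pol III, beta clamp, SSB, primase) was preincubated with compound at room temperature, then given single-stranded circular M13Gori plus dNTPs and NTPs. EDTA-containing PicoGreen stopped the reaction, and dsDNA product was read by fluorescence.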

The target in assay [9] is Tumor susceptibility gene 101 protein (Homo sapiens) (UniProt Q99816). The experiment in a line: qHTS Validation Assay for Iinhibitors of HIV-1 Budding by Blocking the Interaction of PTAP/TSG101 (AID 485342; calls by dose curve). Put shortly:
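Tsg101 binding domain (10 uM final) in pH 7.5 HEPES/NaCl/Tween 20/EDTA/TCEP buffer was mixed with pin-transferred compounds, then FITC-labeled PTAP peptide (50 nM final) was added; after 20 min at r.t., fluorescence polarization was read.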

Assay [10] concerns the target Beta-2 adrenergic receptor (Homo sapiens) (UniProt P07550). Description: qHTS validation assay of beta-arrestin-biased ligands of beta2-adrenergic receptor (AID 485366). Put shortly: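 Values derive from curve-fitted %Activity of a luminescent beta-arrestin recruitment reporter; compounds tested up to 46 microM on Tango cells for 18 hr at 37 degrees C, 5% CO2.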
Assay [11] deals with ATP-dependent 6-phosphofructokinase (Trypanosoma brucei brucei) (UniProt O15648). Description: qHTS Validation Assay to Find Inhibitors of T. brucei phosphofructokinase (AID 485368). As to conditions: T. brucei PFK enzyme assay, qHTS 7-point titration; at 57.5 µM (top of the series). In short, it runs like this: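 Enzyme reaction in triethanolamine buffer pH 8.0 with 5 mM MgCl2, 0.01% Tween20 and 0.1% BSA; PFK 1.25 nM, F6P 0.5 mM, ATP 0.1 mM, 45 min RT. ADP quantified by ADP-Glo.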

Assay [12] has as its target Thioredoxin reductase 1, cytoplasmic (Rattus norvegicus) (UniProt O89049). Description: qHTS Assay for Substrates of Mammalian Selenoprotein Thioredoxin Reductase 1 (TrxR1) (AID 488772).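 Also: NADPH fluorescence in the first read after selenite addition and not the 8 min delta; a drop in NADPH fluorescence below the no-compound background marks a TrxR1 substrate.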 Put shortly: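 Quantitative HTS in Tris-HCl buffer at pH 7.5 with EDTA and Tween-20, using rat TrxR1, 400 uM NADPH and 400 uM selenite (final). A fall in initial NADPH fluorescence relative to background marked substrate behaviour.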

The target is the same in assay [13]. Description: qHTS Assay for Inhibitors of Mammalian Selenoprotein Thioredoxin Reductase 1 (TrxR1) (AID 488773).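 Also: drop in NADPH fluorescence over an 8 min run after selenite addition; nearly all actives have a fitted effect of over 40% in size.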 In short, it runs like this:
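Steps: enzyme (90 nM) plus NADPH (400 uM final), 5 min at ~22 deg C; compound added, 15 min; selenite (400 uM final) added; fluorescence followed for 8 min. Concentration-response curves derived from the normalized delta values.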

The target of assay [14] is Flap endonuclease 1 (Homo sapiens) (UniProt P39748). The experiment in a line: qHTS Validation Assay for the Inhibitors of Human Flap endonuclease 1 (FEN1) (AID 488816). In short, it runs like this:
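FEN1, dispensed as a 10 nM reagent, was preincubated with pin-transferred compounds for 15 min at room temperature before substrate was added (50 nM final). Plates were read at 0 and 15 min, and a four-parameter Hill equation was fitted to the concentration-response data.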

In assay [15] the target is Methanococcus maripaludis chaperonin (MmCpn) (UniProt Q6LX38). Description: High-Throughput Screening for Modulators of Cytosolic Chaperonin Activity: MmCpn Primary Screen (AID 488978).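 Also: 50 nM MmCpn enzyme hydrolysing 30 µM ATP at 37 °C.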 Put shortly: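 MmCpn (50 nM final) was preincubated with compound 5 min at RT, then 30 uM ATP (final) was added and the reaction ran 10 min at 37C. ADP produced was detected by Transcreener HTRF (ex 320 nm; em 590/665 nm).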

In assay [16] the target is D(1A) dopamine receptor (Homo sapiens) (UniProt P21728). Description: HTS Assay for Allosteric Agonists of the Human D1 Dopamine Receptor: Primary Screen for Agonists (AID 488981). In short, it runs like this: (§1)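 Tetracycline-induced HEK293 T-REx cells force-coupled to calcium signalling were incubated overnight at 30 C and dye-loaded at room temperature. Calcium flux over 180 s after compound addition flagged agonists; a further 180 s read after EC20 dopamine flagged potentiators.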

For assay [17] the target is unchanged. Description: HTS Assay for Allosteric Agonists of the Human D1 Dopamine Receptor: Primary Screen for Potentiators (AID 488982). Put shortly: as §1
For assay [18] the target is unchanged. Description: HTS Assay for Allosteric Agonists of the Human D1 Dopamine Receptor: Primary Screen for Antagonists (AID 488983).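 Also: calcium flux response to an EC80 dopamine challenge measured with no-wash dye; nearly all actives have a fitted effect of over 65% in size.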 Put shortly: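 Cells are induced with tetracycline and incubated overnight at 30 C, then loaded with calcium dye for 30 to 90 minutes at room temperature. Compound addition is followed by a 180 s read, then an EC80 dopamine addition and another 180 s read.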

Assay [19] can be described thus: Validation screen for small molecules that induce genotoxicity in human embryonic kidney (HEK293T) cells expressing luciferase-tagged ELG1 (AID 493106). In short, it runs like this: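 Luminescence from an ELG1-luciferase fusion serves as the read-out, rising when genetic stress elevates ELG1 protein. HEK293T reporter cells (2,000 per well) received 23 nL compound, incubated 16 hr at 37 °C, then ONE-Glo for 30 min at room temperature.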

The target of assay [20] is ATPase family AAA domain-containing protein 5 (Homo sapiens) (UniProt Q96QE3). Description: Validation screen for small molecules that inhibit ELG1-dependent DNA repair in human embryonic kidney (HEK293T) cells expressing luciferase-tagged ELG1 (AID 493107).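 Also: cells co-treated with the DNA-damaging agent 5-fluorouridine alongside compound; inhibitors lower the ELG1-luciferase luminescence signal; nearly all actives have a fitted effect of over 70% in size.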 In short, it runs like this:
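Luminescence from ONE-Glo, developed 30 min at room temperature, served as read-out of ELG1-luciferase levels. Beforehand, reporter HEK293T cells received 5-fluorouridine plus test compound for 16 hr at 37 °C.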

Chain of M-phase phosphoprotein 8 (Homo sapiens) (Q99549 whole entry, looked up): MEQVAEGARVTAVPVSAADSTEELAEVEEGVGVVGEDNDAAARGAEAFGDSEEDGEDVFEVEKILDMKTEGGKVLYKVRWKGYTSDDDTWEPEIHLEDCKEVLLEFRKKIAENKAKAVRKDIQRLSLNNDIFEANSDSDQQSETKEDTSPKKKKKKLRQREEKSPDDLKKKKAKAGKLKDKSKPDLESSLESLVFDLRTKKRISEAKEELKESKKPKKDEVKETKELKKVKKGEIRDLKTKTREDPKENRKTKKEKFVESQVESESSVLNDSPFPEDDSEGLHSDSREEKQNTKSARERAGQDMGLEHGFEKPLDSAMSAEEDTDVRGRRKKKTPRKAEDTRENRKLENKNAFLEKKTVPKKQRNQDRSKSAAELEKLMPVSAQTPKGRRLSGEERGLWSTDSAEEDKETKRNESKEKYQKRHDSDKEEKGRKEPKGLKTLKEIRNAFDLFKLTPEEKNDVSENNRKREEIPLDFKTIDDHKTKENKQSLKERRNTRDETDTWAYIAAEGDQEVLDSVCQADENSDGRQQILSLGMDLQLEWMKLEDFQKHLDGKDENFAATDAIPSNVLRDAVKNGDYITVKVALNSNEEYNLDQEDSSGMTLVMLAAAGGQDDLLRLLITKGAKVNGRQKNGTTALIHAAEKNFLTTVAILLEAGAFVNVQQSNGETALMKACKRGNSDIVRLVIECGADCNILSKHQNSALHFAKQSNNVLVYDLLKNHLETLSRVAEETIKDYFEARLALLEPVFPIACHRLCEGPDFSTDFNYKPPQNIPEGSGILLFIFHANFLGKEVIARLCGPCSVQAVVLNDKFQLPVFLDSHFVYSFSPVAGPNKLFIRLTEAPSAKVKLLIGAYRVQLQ
Chain of ATP-dependent 6-phosphofructokinase (Trypanosoma brucei brucei) (O15648 whole entry, looked up): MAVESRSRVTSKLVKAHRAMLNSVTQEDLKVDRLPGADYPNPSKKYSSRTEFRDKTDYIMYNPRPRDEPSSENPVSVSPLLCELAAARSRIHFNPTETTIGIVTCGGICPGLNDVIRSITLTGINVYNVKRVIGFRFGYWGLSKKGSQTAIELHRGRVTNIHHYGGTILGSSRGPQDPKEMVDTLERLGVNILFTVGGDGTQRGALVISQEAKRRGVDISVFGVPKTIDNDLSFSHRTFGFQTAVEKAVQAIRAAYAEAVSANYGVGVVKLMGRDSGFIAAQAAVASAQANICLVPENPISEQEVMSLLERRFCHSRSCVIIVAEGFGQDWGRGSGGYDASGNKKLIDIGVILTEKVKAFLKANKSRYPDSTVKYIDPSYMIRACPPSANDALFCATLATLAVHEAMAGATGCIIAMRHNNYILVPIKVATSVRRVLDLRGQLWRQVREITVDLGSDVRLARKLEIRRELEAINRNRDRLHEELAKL
Chain of D(1A) dopamine receptor (Homo sapiens) (P21728 whole entry, looked up): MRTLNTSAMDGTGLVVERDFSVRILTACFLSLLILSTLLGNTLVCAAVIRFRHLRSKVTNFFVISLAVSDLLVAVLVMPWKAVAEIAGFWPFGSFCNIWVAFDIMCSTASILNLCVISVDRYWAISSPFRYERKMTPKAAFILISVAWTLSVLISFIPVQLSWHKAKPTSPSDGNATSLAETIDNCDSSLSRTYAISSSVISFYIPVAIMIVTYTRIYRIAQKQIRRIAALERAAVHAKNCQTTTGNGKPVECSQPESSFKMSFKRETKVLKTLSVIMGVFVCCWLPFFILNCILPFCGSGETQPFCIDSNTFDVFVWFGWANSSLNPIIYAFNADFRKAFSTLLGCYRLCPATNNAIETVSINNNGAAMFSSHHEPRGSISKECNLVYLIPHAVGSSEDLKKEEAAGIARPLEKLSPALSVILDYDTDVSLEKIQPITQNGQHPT
Chain of Thyrotropin receptor (Homo sapiens) (P16473 whole entry, looked up): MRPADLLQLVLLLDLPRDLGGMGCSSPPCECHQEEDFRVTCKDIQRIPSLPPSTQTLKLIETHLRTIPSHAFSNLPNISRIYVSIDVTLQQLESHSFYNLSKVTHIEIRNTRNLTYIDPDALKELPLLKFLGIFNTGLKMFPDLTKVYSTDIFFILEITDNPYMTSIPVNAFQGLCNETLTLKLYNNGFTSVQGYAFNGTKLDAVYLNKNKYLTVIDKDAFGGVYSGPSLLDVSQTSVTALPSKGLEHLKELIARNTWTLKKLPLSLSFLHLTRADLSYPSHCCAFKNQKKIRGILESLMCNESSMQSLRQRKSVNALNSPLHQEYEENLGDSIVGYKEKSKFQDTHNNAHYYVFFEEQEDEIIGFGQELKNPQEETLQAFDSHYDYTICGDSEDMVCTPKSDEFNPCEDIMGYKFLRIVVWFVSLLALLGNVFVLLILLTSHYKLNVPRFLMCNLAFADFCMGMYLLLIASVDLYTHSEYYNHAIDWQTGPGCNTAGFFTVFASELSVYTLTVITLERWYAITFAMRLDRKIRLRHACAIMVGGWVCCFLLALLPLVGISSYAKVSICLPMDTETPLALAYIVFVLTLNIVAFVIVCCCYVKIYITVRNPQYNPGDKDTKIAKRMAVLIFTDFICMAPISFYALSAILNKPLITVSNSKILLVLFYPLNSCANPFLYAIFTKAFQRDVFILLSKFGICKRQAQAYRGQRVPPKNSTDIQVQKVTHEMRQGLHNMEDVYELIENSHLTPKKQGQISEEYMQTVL
Chain of Transient receptor potential cation channel subfamily V member 1 (Homo sapiens) (Q8NER1 whole entry, looked up): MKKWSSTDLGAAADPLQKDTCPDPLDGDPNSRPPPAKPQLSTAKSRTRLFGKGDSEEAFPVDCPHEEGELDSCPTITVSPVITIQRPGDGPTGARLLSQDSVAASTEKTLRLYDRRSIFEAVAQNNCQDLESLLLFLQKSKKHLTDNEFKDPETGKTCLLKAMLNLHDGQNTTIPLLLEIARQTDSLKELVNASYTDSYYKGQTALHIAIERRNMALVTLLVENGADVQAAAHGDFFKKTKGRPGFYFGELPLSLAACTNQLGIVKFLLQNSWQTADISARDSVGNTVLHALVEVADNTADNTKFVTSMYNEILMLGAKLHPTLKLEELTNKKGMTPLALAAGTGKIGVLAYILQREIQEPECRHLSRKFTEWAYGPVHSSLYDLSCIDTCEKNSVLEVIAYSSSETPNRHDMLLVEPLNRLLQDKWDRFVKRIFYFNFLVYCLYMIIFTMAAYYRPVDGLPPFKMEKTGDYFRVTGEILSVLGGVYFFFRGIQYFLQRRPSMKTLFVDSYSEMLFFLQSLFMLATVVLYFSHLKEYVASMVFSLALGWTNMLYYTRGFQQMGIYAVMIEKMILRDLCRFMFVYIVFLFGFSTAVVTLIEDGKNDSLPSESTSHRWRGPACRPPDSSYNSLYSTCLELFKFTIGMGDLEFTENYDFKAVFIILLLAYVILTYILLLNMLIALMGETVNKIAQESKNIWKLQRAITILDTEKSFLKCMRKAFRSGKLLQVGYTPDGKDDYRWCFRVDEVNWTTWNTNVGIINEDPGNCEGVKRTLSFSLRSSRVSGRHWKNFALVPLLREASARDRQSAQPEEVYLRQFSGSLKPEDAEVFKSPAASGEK
Chain of Thioredoxin reductase 1, cytoplasmic (Rattus norvegicus) (O89049 whole entry, looked up): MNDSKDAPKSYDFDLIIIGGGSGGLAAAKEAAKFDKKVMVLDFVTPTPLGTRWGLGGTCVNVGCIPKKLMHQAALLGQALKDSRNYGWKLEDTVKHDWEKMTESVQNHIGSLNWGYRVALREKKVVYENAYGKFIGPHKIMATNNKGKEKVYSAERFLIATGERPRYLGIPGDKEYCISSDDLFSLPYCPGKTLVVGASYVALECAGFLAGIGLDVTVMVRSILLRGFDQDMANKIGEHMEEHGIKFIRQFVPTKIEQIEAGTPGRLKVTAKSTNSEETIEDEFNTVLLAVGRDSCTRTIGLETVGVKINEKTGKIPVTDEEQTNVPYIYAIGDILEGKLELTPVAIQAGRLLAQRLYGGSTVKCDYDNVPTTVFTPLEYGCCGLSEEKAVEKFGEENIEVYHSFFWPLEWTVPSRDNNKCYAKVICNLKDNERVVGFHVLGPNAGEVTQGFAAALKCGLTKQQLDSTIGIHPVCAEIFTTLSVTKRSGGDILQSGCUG
Chain of Flap endonuclease 1 (Homo sapiens) (P39748 whole entry, looked up): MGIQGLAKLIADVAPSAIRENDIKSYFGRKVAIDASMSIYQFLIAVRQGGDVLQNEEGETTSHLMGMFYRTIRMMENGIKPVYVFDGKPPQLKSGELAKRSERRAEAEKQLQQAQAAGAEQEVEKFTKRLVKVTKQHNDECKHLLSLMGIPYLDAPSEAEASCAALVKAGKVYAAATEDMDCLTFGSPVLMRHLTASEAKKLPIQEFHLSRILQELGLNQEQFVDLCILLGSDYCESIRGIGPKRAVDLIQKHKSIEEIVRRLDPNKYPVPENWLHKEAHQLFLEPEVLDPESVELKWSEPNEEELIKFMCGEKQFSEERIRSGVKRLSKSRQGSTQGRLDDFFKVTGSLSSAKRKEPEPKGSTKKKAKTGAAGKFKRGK
Chain of Tumor susceptibility gene 101 protein (Homo sapiens) (Q99816 whole entry, looked up, the tested form may be a part): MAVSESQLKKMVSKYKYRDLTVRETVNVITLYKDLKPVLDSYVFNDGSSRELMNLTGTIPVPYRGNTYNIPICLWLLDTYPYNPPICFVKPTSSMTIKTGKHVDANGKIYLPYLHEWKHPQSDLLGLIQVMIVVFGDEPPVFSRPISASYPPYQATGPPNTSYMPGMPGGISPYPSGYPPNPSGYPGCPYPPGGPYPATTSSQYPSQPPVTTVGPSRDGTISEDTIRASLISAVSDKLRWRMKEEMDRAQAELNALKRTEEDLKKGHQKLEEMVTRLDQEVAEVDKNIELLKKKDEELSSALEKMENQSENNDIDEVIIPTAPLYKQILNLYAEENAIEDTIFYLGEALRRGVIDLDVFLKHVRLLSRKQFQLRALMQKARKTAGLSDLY

Regarding `CCOc1ccc(N=Nc2ccc(N)cc2N)cc1`, the Potency entry in [1] is “inactive”.
`O=C(O)c1cc(O)c2c(c1)[O][Bi][O]2`: the Potency in [2] was 15.8 µM (active). Also, in [1], the Potency entry is “inactive”.
In the case of `C[C@@H]1CCC2[C@@H](C)[C@@H](O)O[C@@H]3O[C@@]4(C)CC[C@@H]1[C@@]23OO4` (some centres undefined), in assay [1], the Potency entry is “inactive”.
The same measure, in the same setting: then `COC(=O)C1=C(C#N)NC(C)=C(C(=O)OC(C)C)C1c1cccc([N+](=O)[O-])c1` (centres undefined), with “inactive”; and `CC(=O)Oc1cc(C)c(OC(C)=O)c2ccccc12`, with “inactive”; and `O=C1CSC2(CCN(CCCN3c4ccccc4Sc4ccc(Cl)cc43)CC2)N1`, with “inactive”.
Still for that read-out and setting: then `CC[C@@]1(O)C(=O)OCc2c1cc1n(c2=O)Cc2cc3c([N+](=O)[O-])cccc3nc2-1`, with “inactive”.
With `CC[N+](C)(C)Cc1ccccc1Br`, the outcome in [3], in assay [4], in [5] and in assay [6] was inactive. Moreover, the Potency entry in assay [1] was “inactive”.
On to `CC(C)=O`, for which the Potency result in [1] is “inactive”.
For the molecule `C#CCOc1ccc2c(C)cc(=O)oc2c1`, the Potency result in assay [1] was “inactive”.
The same measure, in the same setting: then `CCCCCCCCCCCC[n+]1ccc2ccccc2c1`, with “inactive”; and `CCCC(=O)O[C@]1(C(=O)CCl)[C@H](C)C[C@@H]2[C@H]3CCC4=CC(=O)C=C[C@]4(C)[C@@]3(F)C(=O)C[C@@]21C`, with “inactive”; and `Nc1c(N=Nc2ccc(-c3ccc(N=Nc4cc(S(=O)(=O)O)c5ccccc5c4N)cc3)cc2)cc(S(=O)(=O)O)c2ccccc12`, with “inactive”.
On to `O=C(COc1ccc(Cl)cc1)OCCNC12CC3CC(CC(C3)C1)C2`, for which the Potency result in [1] is “inactive”.
On to `COC(C(=O)C(O)C(C)O)C1Cc2cc3cc(OC4CC(OC5CC(O)C(O)C(C)O5)C(O)C(C)O4)c(C)c(O)c3c(O)c2C(=O)C1OC1CC(OC2CC(OC3CC(C)(O)C(O)C(C)O3)C(O)C(C)O2)C(O)C(C)O1` (centres undefined), for which the Potency result in [1] is “inactive”.
As to `CN1Cc2c(N)cccc2C(c2ccccc2)C1` (centres undefined), the call in [3], in assay [7], in [8], in assay [9], in assay [10] and in [11] was inactive. Moreover, the outcome in [12], in assay [13], in assay [14], in [4], in assay [15] and in assay [5] was inactive. Besides, the molecule was classed as inactive in assay [6], in assay [16], in assay [17], in assay [18], in assay [19] and in [20]. Besides, in assay [1], the Potency result is “inactive”.

The values above are taken from PubChem BioAssay (NCATS).
